Inconclusive results are not listed. Activity calls are given as the source filed them. Calls follow the shape of the dose curve; as a rule, active = well fitted inhibition curve with a large enough effect; inconclusive = small, poorly fitted or top-dose-only effect; inactive = no such curve, though single readings can be large or run the other way.
Potency is read from the fitted curve at half-maximal effect.

The assay can be described thus: Acumen qHTS Assay for Inhibitors of the mTORC1 Signaling Pathway in MEF (Tsc2-/-, p53-/-) Cells: Hit Validation.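 Also: phospho-rpS6 Ser235/236 immunofluorescence normalized to propidium iodide cell count; nearly all actives have a fitted effect of over 65% in size.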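 As to activity change, negative = inhibition: cells exposed to compound for 24 hours; plate controls were DMSO for no effect and 7.5 nM rapamycin control for full effect.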 To be noted: Acumen imaging; activity change, negative = inhibition: at 37.3 µM (top of the series). A general note: In qHTS, concentration-response curves come from the screen itself.
For the compound `Cc1cccc(OCC(O)Cn2c(=N)n(CCN3CCCCC3)c3ccccc32)c1` (stereo not drawn), the Potency was 5.85 µM (active). Take `CCc1ccc(-c2nc(CSCC(=O)NCc3ccc(C)cc3)c(C)o2)cc1`: the activity change, negative = inhibition was found to be 4.67%. As for `CCCS(=O)(=O)c1ncc(Cl)c(C(=O)N2CCN(c3ccc(OC)cc3)CC2)n1`, the Potency was 7.36 µM (active). Take `CCCCN(CCCNC(=O)c1cc(Nc2cccc(SC)c2)nc2ccccc12)Cc1ccccc1`: the activity change, negative = inhibition was -95.1%.

In the case of `Cc1cc(-c2ccc(S(=O)(=O)Nc3cccc(C)c3C)s2)on1`, the Potency was 4.14 µM (active). Consider `Cc1ccc2oc(-c3ccc(Cl)cc3)c(O)c(=O)c2c1`, for which the activity change, negative = inhibition is -44.5%.

For `COc1cc(Br)ccc1C1C(C(=O)Nc2ccc(C)cc2C)=C(C)Nc2nnnn21` (stereo not drawn), the activity change, negative = inhibition was -23.7%. The same measure, in the same setting: the same measure for `CC(C)S(=O)(=O)c1oc(-c2ccc(F)cc2)nc1S(=O)(=O)c1ccc(F)cc1`: -95%; for `COc1ccccc1C1C=C(c2ccc(Cl)cc2)Nc2nc(-c3ccc(Cl)cc3)nn21` (stereo not drawn): -9.46%; for `COc1ccc(NC(=O)CSc2c3c(nc4ccccc24)CCC3)c(OC)c1`: 11.1%.

As to `COC(=O)c1ccc(Nc2nnc(-c3ccc(C)c(S(=O)(=O)N4CCN(C)CC4)c3)c3ccccc23)cc1`, the activity change, negative = inhibition is -21.5%. On the same count and under the same terms, as for `CCOC(=O)N1CCN(Cc2nc3cc(NC(=O)c4ccc([N+](=O)[O-])cc4)ccc3n2C(C)C)CC1`, the figure is -17.8%. On the same count and under the same terms, the same measure for `Cc1cccc(N2CCN(C(=O)C3CCN(C(=O)c4cc5sccc5n4C)CC3)CC2C)c1` (stereo not drawn): -39.1%.

In the case of `CCc1ccc(NC(=O)Cn2c(=O)n(-c3ccc(OC)cc3)c(=O)c3ccc(C(=O)NCc4ccc(C)cc4)cc32)cc1`, the Potency was 4.65 µM (active). For the compound `CC(C)CCNc1nc(Nc2ccccc2)c2cnn(C)c2n1`, the activity change, negative = inhibition is 17.1%. On the same count and under the same terms, the same measure for `COc1ccc(CNC(=O)c2cc(-c3ccc(OC)c(OC)c3)nc3n[nH]c(-c4ccc(C)cc4)c23)cc1`: -124%.

For the compound `CC(C)Oc1ccc(CNC(=O)c2ccc3nc(SCc4ccc(F)cc4)n(C)c3c2)cc1`, the activity change, negative = inhibition is -8.96%. In the case of `Cn1nc(-c2ccc(OCC(=O)Nc3ccccc3)cc2)c2ccccc2c1=O`, the activity change, negative = inhibition was -11.2%.

As to `CCOC(=O)c1c(NC(=O)c2ccc(S(=O)(=O)N(CCOC)CCOC)cc2)sc2c1CC(C)(C)NC2(C)C`, the Potency is 8.26 µM (active). Same read-out and setting: as for `COc1cc(C(=O)NC(c2ccccc2Cl)c2cc(Cl)c3cccnc3c2O)cc(OC)c1OC` (stereo not drawn), the figure is 2.33 µM (active); as for `CCN(CC)CCNC(=O)c1cc(-c2ccc(Br)s2)nc2ccccc12`, 11.7 µM (active); as for `CC(C)CCNC(=O)C(=O)Nc1c2c(nn1-c1ccc(Cl)cc1)CSC2`, 5.85 µM (active). Consider `CCOc1ccc(C(=O)Nc2ccc3nc4c(c(Nc5ccccc5OC)c3c2)CCCC4)cc1`, for which the activity change, negative = inhibition is -66.6%. Regarding `Cc1cc(C)c(NC(=O)Cn2c(=O)n(Cc3ccc(C(=O)NCc4ccc5c(c4)OCO5)cc3)c(=O)c3ccccc32)c(C)c1`, the Potency was 5.85 µM (active). In the case of `Cc1ccc(C)c(CN2C(=O)C(=O)c3ccccc32)c1`, the Potency was 1.47 µM (active). With `Cc1nn(CCCC(=O)NCc2ccccc2)c(=O)c2c1sc1ccccc12`, the activity change, negative = inhibition came to 13.7%. Consider `O=C(Cn1cc(SCc2ccccc2)c2ccccc21)N1CCCCCC1`, for which the activity change, negative = inhibition was 15.1%.

For `CCc1nn(CC(=O)NCc2ccccc2)c(=O)c2cccn12`, the activity change, negative = inhibition was found to be 5.81%.

As for `COc1ccc(NC(=O)CSc2nc3ccccc3nc2N2CCC(C)CC2)cc1`, the activity change, negative = inhibition stood at 6.7%. The same measure, in the same setting: as for `CCCOCc1cc(CN2CCN(c3ccccc3OC)CC2)c(O)c2ncccc12`, the figure is -93.6%; as for `COc1ccc(NS(=O)(=O)c2ccc(-n3cccn3)cc2)cc1OC`, -78.8%. Turning to `CCN1C(=O)c2ccccc2Sc2ccc(NC(=O)Cc3ccc(OC)cc3)cc21`, the Potency was 4.14 µM (active). In the case of `COc1ccc(N2CC(c3nc(-c4cc(OC)c(OC)c(OC)c4)no3)CC2=O)cc1Cl` (stereo not drawn), the activity change, negative = inhibition was 5.08%. Take `Cc1ccc(CN(Cc2cccn2-c2nnc(N3CCCC3=O)s2)C(=O)Nc2ccccc2C(F)(F)F)cc1`: the activity change, negative = inhibition is -12.7%. Same read-out and setting: the same measure for `O=C(Nc1ccc(F)c(Cl)c1)c1cc(S(=O)(=O)N2CCCc3ccccc32)ccc1F`: -51.1%.

For the compound `CCS(=O)(=O)c1ncc(Cl)c(C(=O)N(Cc2ccccc2)Cc2ccco2)n1`, the Potency was 5.21 µM (active). As to `O=C(NC1CCN(Cc2ccccc2)CC1)c1ccc(Cn2c(=O)c3ccccc3n(Cc3ccc(F)cc3)c2=O)cc1`, the Potency was 3.69 µM (active). As for `c1ccc(N2CCN(c3ncnc4[nH]ncc34)CC2)cc1`, the activity change, negative = inhibition is 6.17%.

The record behind these values is PubChem BioAssay AID651784 (National Center for Advancing Translational Sciences (NCATS), 2012).
